Compound activity (PubChem)
mIDH1 inhibitor = qHTS for Inhibitors of mutant isocitrate dehydrogenase 1 (IDH1): qHTS. AID 602179, 2012. 390,000 compounds, 0.093% hits. Potency, µM (highest dose often 76.6 µM), for inactives: top-dose activity change, negative = inhibition, usual class: inhibitors. IDH1-R132H enzyme, NADPH consumption, diaphorase/resazurin fluorescence. Isocitrate dehydrogenase [NADP] cytoplasmic (Homo sapiens), O75874; note: nearly all actives have a fitted effect of over 65% in size
Target sequence (O75874 whole entry R132H, stated change not applied): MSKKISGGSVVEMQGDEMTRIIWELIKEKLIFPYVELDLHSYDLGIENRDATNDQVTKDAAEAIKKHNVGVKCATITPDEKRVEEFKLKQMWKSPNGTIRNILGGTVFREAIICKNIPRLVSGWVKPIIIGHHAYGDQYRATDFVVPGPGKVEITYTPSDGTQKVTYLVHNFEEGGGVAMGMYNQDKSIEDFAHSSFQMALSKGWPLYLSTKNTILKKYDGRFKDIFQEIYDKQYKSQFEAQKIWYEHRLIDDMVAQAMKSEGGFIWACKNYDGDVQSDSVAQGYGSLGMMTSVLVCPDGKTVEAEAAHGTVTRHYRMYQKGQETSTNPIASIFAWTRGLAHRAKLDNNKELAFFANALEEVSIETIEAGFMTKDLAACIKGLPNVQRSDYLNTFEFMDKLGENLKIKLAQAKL
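IDH1-R132H (0.5 ug/mL) preincubated 30 min with compound, then NADPH (0.016 mM) and alpha-KG (2 mM) added; 80 min at RT, pH 7.5. Remaining NADPH coupled via diaphorase/resazurin to fluorescence (540/590 nm); concentration-response curves normalized to no-enzyme control.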
VDR inh = Inhibitors of the vitamin D receptor (VDR): qHTS. 400,000 compounds, 0.93% hits. AID 504847, 2011. VDR-SRC2-3 peptide fluorescence polarization, 2 h. Potency, µM, without a hit: max response, negative = inhibition, actives largely listed as inhibitors. Vitamin D3 receptor (Homo sapiens), P11473
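Two reagent solutions held at 4 deg C in the dark were dispensed, compounds pinned at 23 nl, and the mixture incubated 2 h at room temperature. Read-out: fluorescence polarization of VDR–SRC2-3 peptide binding.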
Sfp inh = qHTS Assay for Inhibitors of Bacillus subtilis Sfp phosphopantetheinyl transferase (PPTase) | Potency, µM, without a hit: largest response in the series, negative = inhibition, usual class: inhibitors | 310,000 compounds, 3.5% hits | Biochemical Sfp PPTase activity, qHTS | 4'-phosphopantetheinyl transferase ffp (Bacillus subtilis), Q9F4F7 | AID 1490, 2009;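 note: the enzyme is Sfp with the accession as filed and its product quenches rhodamine fluorescence; 0% = enzyme reaction without inhibitor and -100% = no enzyme wells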
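Fluorescence-quenching assay: 15 nM Sfp-PPTase preincubated 15 min at room temperature with compound, then 5 uM rhodamine-CoA and 12.5 uM BHQ-2-labelled YbbR peptide added. Fluorescence (ex 525/em 598 nm) read at start and after 30 min; difference gives rate.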
rTrxR1 inhibitor = qHTS Assay for Inhibitors of Mammalian Selenoprotein Thioredoxin Reductase 1 (TrxR1): qHTS; recombinant rTrxR1, NADPH fluorescence consumption, selenite substrate; 390,000 compounds, 1% hits; Thioredoxin reductase 1, cytoplasmic (Rattus norvegicus), O89049; Potency, µM (highest dose often 114 µM), without a hit: at the highest dose activity change, negative = inhibition, most hits filed as inhibitors; note: nearly all actives have a fitted effect of over 65% in size
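Rat TrxR1 (90 nM in the dispensed reagent) was pre-reduced with 400 uM NADPH for 5 min at room temperature, then incubated with compound for 15 min. After 400 uM selenite was added, NADPH fluorescence (Ex 340/Em 450 nm) was followed for 8 min.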
TrxR1 substrate = qHTS Assay for Substrates of Mammalian Selenoprotein Thioredoxin Reductase 1 (TrxR1): qHTS; AID 588456, 2011; Potency, µM (top dose mostly 114 µM), for the others: at the highest dose activity change, negative = substrate turnover; Thioredoxin reductase 1, cytoplasmic (Rattus norvegicus), O89049; 390,000 compounds, 0.01% hits; purified TrxR1 substrate turnover, NADPH consumption readout; note: nearly all actives have a fitted effect of over 50% in size
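Rat TrxR1, dispensed at 90 nM, was prereduced with 400 uM NADPH (final) for 5 min at ~22 deg C, then incubated with compound 15 min before 400 uM selenite. A first-read NADPH fluorescence drop versus no-compound background flagged substrates.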
PLK1 PBD inh = qHTS for Inhibitors of PLK1-PDB (polo-like kinase 1 - polo-box domain): Primary Screen. 360,000 compounds, 2.8% hits. Plk1 PBD binding of FITC phosphopeptide, fluorescence polarization. AID 720504, 2013. Serine/threonine-protein kinase PLK1 (Homo sapiens), P53350. Potency, µM, for inactives: max response, negative = inhibition, usual class: inhibitors; note: series mostly up to about 57 µM; nearly all actives have a fitted effect of over 65% in size
An asterisk follows results filed as active; u = inconclusive; x = no result given; [ ] = remark or other dose. Sampled rows, rich in hits. Any-hit rate of the full collection: about 5.2%. Calls come from the whole dose curve; as a rule, active = well fitted curve in the direction sought with a large enough effect; inconclusive = small, poorly fitted or top-dose-only effect, or another doubt; inactive = no such curve, though single readings can be large; an effect the other way counts as inactive or inconclusive. Unless noted, % is set by controls: 0 for no effect and ±100 for the full control effect; potency is the fitted concentration of half-maximal effect.

SMILES	mIDH1 inhibitor	VDR inh	Sfp inh	rTrxR1 inhibitor	TrxR1 substrate	PLK1 PBD inh
C=CCn1c(SCC(=O)Nc2sccc2C(N)=O)nc2sc(CC)cc2c1=O	-1.6%	18.1%	-0.5%	5.3%	-4.7%	1.7%
COCC(C)N=C1NN=C(c2cccs2)C(CC(=O)O)S1 (configuration not stated)	14.8%	-22.2%	35.5µM*	-31.5%	-5.2%[57.1 µM]	u
CCCS(=O)(=O)c1nc(S(=O)(=O)c2ccc(C)cc2)c(NC(C)c2ccccc2)s1 (configuration not stated)	x	2.4%	x	35.5µM*	2.7%	x
CC1(C(=O)NS(=O)(=O)Cc2cccc(Cl)c2)CCN1C(=O)Cc1ccc(-c2ccccc2)cc1 (configuration not stated)	x	x	x	x	x	67µM*
CCC(CC)C(=O)Nc1nnc(-c2cccs2)s1	0.6%	-26.7%	-4.7%	-2.4%	18.5%	29.9µM*
Cc1ccc(OC(=O)COc2ccccc2C)cc1	5.0%	11.5%	4.9%	26.3%	10.9%	-4.9%
Cc1ccc(/C=C/C(=O)Oc2ccc(C#N)cc2)o1	x	x	13.8%	x	x	x
Oc1c(C=NCc2ccncc2)sc2ccccc12	-7.4%	-8.9%	28.2µM*	-13.3%	-5.0%	u
CC(C)(C)N(NS(=O)(=O)c1ccc(F)cc1)c1ccccc1	4.6%	44.7µM*	-29.9%	-2.9%[57.1 µM]	4.7%[57.1 µM]	u
Cc1cc2ccccc2n1CCNC(=O)c1ccccc1	-8.3%	20.1%	50.1µM*	-30.5%[57.1 µM]	-5.3%[57.1 µM]	-14.8%
COc1ccc(C(=O)c2cc(OC)c(OC)c(OC)c2)cc1OC	3.6%	-0.8%	x	-1.8%[57.1 µM]	1.1%[57.1 µM]	6.8%
CN(Cc1cccs1)CC(O)COCc1ccco1 (configuration not stated)	-2.8%	-8.1%	7.0%	-11.7%	-3.0%	0.5%
COc1ccc(/C=C(/NC(=O)/C=C/c2ccccc2)C(=O)O)cc1	9.6%	12.0%	22.7%	22.7%[57.1 µM]	4.4%[57.1 µM]	-3.7%
N#CC1CN(Cc2ccccc2)CN(Cc2ccccc2)C1	-0.4%	-0.4%	11.7%	11.7%	-4.1%	-9.8%
COC(=O)c1ccc(-c2ccc(/C=N/NC(=O)Cc3nnc(N)s3)o2)cc1	5.1%	-7.0%	56.2µM*	-75.1%[57.1 µM]	28.0%	-13.8%
COCc1ccc(C(=O)N2CCCC(CNC(=O)c3ccc(F)cc3)C2)o1 (configuration not stated)	-3.5%	-4.2%	-23.8%	35.5µM*	-7.8%	-6.2%
COC(=O)C1CCN(C2=C(NS(=O)(=O)c3ccc(Cl)cc3)C(=O)c3ccccc3C2=O)CC1	-10.9%	-20.0%	-15.2%	-18.2%	-3.9%	21.2µM*
CC(C)c1ccc2oc(-c3cccc(NC(=O)c4ccc5c(c4)OCCO5)c3)nc2c1	-1.7%	2.3%	x	30.1%	21.9%	x
O=C(NC(=S)N1CCCCC1CO)c1cccs1 (configuration not stated)	0.0%	u	x	-1.4%[57.1 µM]	9.3%[57.1 µM]	21.2µM*
COc1ccc(C(=O)C2C(=O)C(=O)N(Cc3ccco3)C2c2cccs2)cc1 (configuration not stated)	x	u	x	44.7µM*	-13.8%	x
CCCN(CCC(=O)Nc1cc(OC)cc(OC)c1)CC1CC1	1.9%	-5.9%	u	0.0%[57.1 µM]	9.5%[57.1 µM]	-1.2%
CCN(CC(=O)Nc1c(F)cccc1F)C(=O)/C=C/c1ccc2ccccc2n1	0.3%	-5.5%	x	-15.3%	-0.6%	13.4µM*
O=C(NNC(=S)NC1CCCCC1)c1cccc(S(=O)(=O)Nc2ccccc2Cl)c1	-4.7%	-3.8%	u	-13.0%	0.6%	29.9µM*
COc1ccc(NC(=O)C2CCN(S(=O)(=O)c3ccc4c(c3)CCCC(=O)N4)CC2)cc1OC	12.0%	20.5%	x	6.1%	-2.3%	x
COc1cc(NC(=O)/C=C/c2ccccc2)c(C(=O)O)cc1OC	-2.8%	u	-3.3%	9.6%	-9.0%	16.8µM*
SMILES	mIDH1 inhibitor	VDR inh	Sfp inh	rTrxR1 inhibitor	TrxR1 substrate	PLK1 PBD inh
COc1ccc(CNc2ccnc(-c3ccc(C(=O)N(C)C)cc3)n2)c(OC)c1	x	-6.8%	8.9%	x	x	x
O=Nc1c(-c2cccc([N+](=O)[O-])c2)nc2ncccn12	x	x	15.8µM*	x	x	x
COCCCNC(=O)C[C@@H]1C[C@@]2(C(=O)OC)CC(C)(C)CC=C2N(Cc2ccccc2)C1=O	x	x	x	x	x	-10.2%
CCOC(=O)C1(C)CCCN(C(=O)c2cc(C#N)cs2)C1 (configuration not stated)	x	x	x	x	x	-0.4%
Cc1ccsc1/C=N/Nc1ncc(Cl)cc1Cl	7.2%	3.8%	11.3%	12.6%[57.1 µM]	-13.2%	-7.6%
COc1cc2c(cc1OC)C(C1C(=O)CCCC1=O)N(C(=O)CCl)CC2 (configuration not stated)	-3.0%	-26.7%	0.3%	-6.1%	22.6%	0.3%
CCS(=O)(=O)c1nc(S(=O)(=O)c2ccc(C)cc2)c(NC(C)c2ccccc2)s1 (configuration not stated)	-10.7%	9.1%	x	13.1%	0.4%	x
O=C(O)CCc1nn2c3ccccc3n(Cc3ccccc3F)c2nc1=O	2.9%	u	16.9%	20.3%[57.1 µM]	29.3%[57.1 µM]	26.7µM*
Cc1ccccc1CN1c2ccccc2-c2nc(SCC(=O)NCc3ccccc3)ncc2S1(=O)=O	-18.0%	0.4%	x	10.5%[57.1 µM]	4.7%[57.1 µM]	x
Cc1ccc(-c2onc3ccc(Cl)cc23)cc1	5.7%	0.9%	3.5%	-11.7%	-9.3%	-10.1%
CN(C)c1ccc(NC(=O)CSc2nnc(-c3ccco3)c(-c3ccco3)n2)cc1	7.0%	6.2%	u	-27.0%	-10.0%	-17.4%
O=C(NCc1ccc(Cl)cc1)c1cnccn1	4.7%	7.8%	13.1%	-10.6%	-5.0%	-0.2%
CCC(=O)c1cn(CC(=O)Nc2ccc(F)cc2)c2ccccc12	6.5%	x	x	x	x	-1.1%
